Data from PubChem BioAssay AID1159580 (chemical genetic matrix, 2015).
Values joined by “and” are separate entries in the source; they are usually repeats but may differ in a detail not shown here. Equal entries are not always repeated. Hit rate of the full screen: of about 5,500 compounds, about 2,000 (36%) were called active. About 18% were inconclusive and are not listed. No stated cut-off is given here; in the data, active means normalized growth mostly below about 0.91 (no sharp cut-off); inconclusive means no clear call, values can overlap the other calls; inactive means mostly above about 0.92. The list shows a part of the results.

Assay: chemical genetic growth profiling, strain panel (AID 1159580);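 further: tested at 20 µM; growth read once vehicle control cultures reached saturation at 30 °C; 1 = growth at the plate median or of vehicle wells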
Settings: S. cerevisiae deletion strains, growth OD

Measured: normalized growth

CC(C)(C)NCC(O)c1ccc(O)c(CO)c1 (stereo not given)
inactive: locus YAL013W, strain DEP1, stronger effect = lower value 1 and 1.04 | locus YAL021C, strain ccr4, stronger effect = lower value 1.02 | locus YAL026C, strain drs2, stronger effect = lower value 1.02 | locus YAL030W, strain snc1, stronger effect = lower value 1.02 | locus YAL040C, strain CLN3, stronger effect = lower value 0.991 and 1.01 | locus YBL061C, strain skt5, stronger effect = lower value 1.02 | locus YBR009C, strain hhf1, stronger effect = lower value 0.998 | locus YBR021W, strain FUR4, stronger effect = lower value 1.01 | locus YBR023C, strain chs3, stronger effect = lower value 1.01 | locus YBR171W, strain sec66, stronger effect = lower value 1.02 | locus YBR229C, strain ROT2, stronger effect = lower value 1 | locus YBR231C, strain swc5, stronger effect = lower value 1.01 | locus YBR279W, strain paf1, stronger effect = lower value 1.01 | locus YCL011C, strain gbp2, stronger effect = lower value 0.998 | locus YCL016C, strain dcc1, stronger effect = lower value 1.02 | locus YCL029C, strain bik1, stronger effect = lower value 1.01 | locus YCL061C, strain MRC1 (second series), stronger effect = lower value 1 and 1.01 | locus YCL061C, strain MRC1, stronger effect = lower value 1 | locus YCL069W, strain vba3, stronger effect = lower value 1.02 | locus YCR088W, strain abp1, stronger effect = lower value 1.01 | locus YDL005C, strain med2, stronger effect = lower value 1.01 | locus YDL035C, strain GPR1, stronger effect = lower value 1.04 | locus YDL040C, strain nat1, stronger effect = lower value 1 | locus YDL074C, strain BRE1, stronger effect = lower value 1.06 | locus YDL101C, strain DUN1, stronger effect = lower value 1.01 | locus YDL134C, strain PPH21, stronger effect = lower value 1 | locus YDL185W, strain tfp1, stronger effect = lower value 1.02 | locus YDL192W, strain arf1, stronger effect = lower value 1.02 | locus YDR001C, strain nth1, stronger effect = lower value 1.01 | locus YDR069C, strain doa4, stronger effect = lower value 0.998 | locus YDR101C, strain arx1, stronger effect = lower value 0.972 | locus YDR137W, strain rgp1, stronger effect = lower value 1.01 | locus YDR150W, strain NUM1, stronger effect = lower value 1.01 | locus YDR159W, strain sac3, stronger effect = lower value 0.99 | locus YDR162C, strain NBP2, stronger effect = lower value 1.03 | locus YDR195W, strain ref2 0.99 | locus YDR297W, strain sur2, stronger effect = lower value 1.01 | locus YDR318W, strain mcm21, stronger effect = lower value 1.02 | locus YDR334W, strain swr1, stronger effect = lower value 0.995 | locus YDR335W, strain msn5, stronger effect = lower value 1.02 | locus YDR363W, strain ESC2, stronger effect = lower value 1.03 | locus YDR388W, stronger effect = lower value 1.02 | locus YDR392W, strain spt3, stronger effect = lower value 0.981 | locus YDR502C, strain sam2, stronger effect = lower value 1.02 | locus YEL003W, strain gim4, stronger effect = lower value 1.01 | locus YEL037C, strain rad23, stronger effect = lower value 1.01 | locus YEL061C, strain CIN8 (second series), stronger effect = lower value 1 | locus YEL061C, strain CIN8, stronger effect = lower value 1.01 | locus YER002W, strain NOP16, stronger effect = lower value 0.988 and 1.03 | locus YER015W, strain faa2, stronger effect = lower value 1.02 | locus YER016W, strain bim1, stronger effect = lower value 1.03 | locus YER110C, stronger effect = lower value 1.02 | locus YER111C, strain swi4, stronger effect = lower value 1.01 | locus YER155C, strain BEM2 (second series), stronger effect = lower value 0.982 | locus YER155C, strain BEM2, stronger effect = lower value 1.01 | locus YER167W, strain BCK2, stronger effect = lower value 1.02 | locus YFR010W, strain ubp6, stronger effect = lower value 1.01 | locus YGL078C, strain dbp3, stronger effect = lower value 1.03 | locus YGL086W, strain mad1, stronger effect = lower value 1.01 | locus YGL167C, strain pmr1, stronger effect = lower value 1.02 | locus YGL173C, strain kem1, stronger effect = lower value 1.01 | locus YGL227W, strain vid30, stronger effect = lower value 0.989 | locus YGL240W, strain doc1, stronger effect = lower value 1.02 | locus YGL248W, strain PDE1, stronger effect = lower value 0.998 | locus YGL253W, strain hxk2, stronger effect = lower value 1.01 | locus YGR078C, strain PAC10, stronger effect = lower value 1.02 | locus YGR135W, strain pre9, stronger effect = lower value 1.06 | locus YGR229C, strain SMI1, stronger effect = lower value 1.02 and 1.05 | locus YGR252W, strain gcn5, stronger effect = lower value 1.12 | locus YHR013C, strain ard1, stronger effect = lower value 1.01 | locus YHR027C, strain rpn1, stronger effect = lower value 1.01 | locus YHR030C, strain SLT2, stronger effect = lower value 1.01 and 1.03 | locus YHR079C, strain IRE1 (second series), stronger effect = lower value 1.01 | locus YHR079C, strain IRE1, stronger effect = lower value 1.03 | locus YHR094C, strain hxt1, stronger effect = lower value 1.02 | locus YHR129C, strain ARP1, stronger effect = lower value 1.02 | locus YHR142W, strain chs7, stronger effect = lower value 1 | locus YHR200W, strain rpn10, stronger effect = lower value 1.02 | locus YIL066C, strain RNR3, stronger effect = lower value 1.01 | locus YIL073C, strain SPO22, stronger effect = lower value 1.1 | locus YIL125W, strain kgd1, stronger effect = lower value 1.01 | locus YIR030C, strain dcg1, stronger effect = lower value 1.02 | locus YJL092W, strain hpr5, stronger effect = lower value 1.01 | locus YJL095W, strain BCK1 (second series), stronger effect = lower value 1.03 | locus YJL095W, strain BCK1, stronger effect = lower value 1.01 and 1.03 | locus YJL115W, strain asf1, stronger effect = lower value 1.04 | locus YJL129C, strain trk1, stronger effect = lower value 1 | locus YJL134W, strain LCB3, stronger effect = lower value 1.02 | locus YJL154C, strain vps35, stronger effect = lower value 1.02 | locus YJL164C, strain tpk1, stronger effect = lower value 1 | locus YJL166W, strain qcr8, stronger effect = lower value 0.999 | locus YJL168C, strain set2, stronger effect = lower value 1.01 | locus YJL187C, strain SWE1 (second series), stronger effect = lower value 0.996 | locus YJR043C, strain POL32, stronger effect = lower value 1.03 | locus YJR066W, strain TOR1, stronger effect = lower value 0.979
